Measurements: PubChem BioAssay AID540333 (Southern Research Specialized Biocontainment Screening …, 2011)
Hit rate of the full screen: of about 10,000 compounds, about 320 (3.2%) were called active. Cut-off read from the data, not from the text of the source: active = CPE inhibition mostly above about 9.1% (no sharp cut-off); inactive = mostly below about 7.2%. The full list was thinned out, with actives kept by preference.

Assay: antivirals protecting cells from dengue CPE – CPE readout, HTS (AID 540333)
Conditions: Dengue virus CPE inhibition in host cells, at 20 µM; stronger effect = higher value

Compound | CPE inhibition
CCOC(=O)CC1C(=O)NCCN1C(=S)Nc1ccccc1 (stereo not drawn) | 0.585% (inactive)
CCOC(=O)c1c(C)[nH]c(C(=O)N/N=C\c2ccccc2Cl)c1C | 3.76% (inactive)
CN(C(=O)COC(=O)c1cc(-c2ccccc2Cl)nc2ccccc12)C1CCS(=O)(=O)C1 (stereo not drawn) | inactive
CCCNC(=S)N1CCN(C(c2ccccc2)c2ccccc2)CC1 | 9.31% (inactive)
CCN1C(=O)[C@H]2[C@@H](c3ccc(-c4ccc(Cl)c(Cl)c4)cc3)N3CCCC[C@@]3(C(=O)OC)[C@H]2C1=O | 15.9% (active)
CCn1c(-c2c(Cl)c(C)nn2C)n[nH]c1=S | inactive
Cc1ccc(NC(=O)c2cc3c(s2)CCCC3)cc1S(=O)(=O)Nc1ccccc1Cl | 1.93% (inactive)
COc1ccc(CNc2nc(-c3ccccc3)nn2C(=O)c2ccc([N+](=O)[O-])cc2)cc1 | inactive
O=C(O)CCC(=O)OCc1c(-c2ccccc2)ncc2ccccc12 | 1.18% (inactive)
COC(=O)c1ccc(CNC(=O)COC(=O)C23CC4CC(CC(C4)C2)C3)cc1 | inactive
CNC(=O)/C(C#N)=C/c1c(N(Cc2ccccc2)Cc2ccccc2)nc2c(C)cccn2c1=O | 17% (active)
CC1(C)CC(NC(=O)C(Cl)(Cl)Cl)CC(C)(C)N1 | inactive
CCN(CC)c1ccc(S(=O)(=O)Nc2cc(Cl)ccc2Cl)cc1NC(=S)NC(=O)C1CCCC1 | 26.9% (active)
CC(C(=O)Nc1sc2c(c1C(=O)NCC1CCCO1)CCC2)N1C(=O)c2ccccc2C1=O (stereo not drawn) | inactive
C/C(=N\NC(=O)CSc1nnc(C)s1)c1ccc(Cl)cc1 | inactive
CCC(C)Sc1nnc(CNC(=O)C23CC4CC(CC(C4)C2)C3)n1C1CCCCC1 (stereo not drawn) | 12.2% (active)
CCCCCCn1nc(C(=O)Nc2nc3c(s2)CCCC3)c2ccccc2c1=O | 29% (active)
Cc1ccc(CN2CCN(CC(=O)N/N=C/c3c[nH]c4ccccc34)CC2)cc1 | 0.79% (inactive)
CCn1c(SCC(=O)Nc2ncc(C(F)(F)F)cc2Cl)nnc1-c1cccc(C)c1 | 0.415% (inactive)
C=CCNC(=O)c1onc(CSc2ccccc2)c1C(=O)NCC=C | 0.535% (inactive)
CCC(=O)N/N=C(\C)CC(=O)Nc1ccccc1-c1ccccc1 | inactive
NC(=O)CC(NC(=O)Cc1cccc2ccccc12)c1ccc(NCc2ccccc2)c([N+](=O)[O-])c1 (stereo not drawn) | 2.03% (inactive)
Cc1nn(-c2ccccc2)c(Cl)c1/C=N/NC(=O)c1cccnc1 | 4.37% (inactive)
CC1(C)CC(=NOC(=O)c2ccccc2)CC(C)(C)N1O | 3.8% (inactive)

Compound | CPE inhibition
Cc1ccccc1CSCC(=O)Nc1ccccc1-c1ccccc1 | 2.64% (inactive)
CCOc1ccc2c(c1)c(N=NC(=N)N)c(O)n2C | 0.04% (inactive)
O=S(=O)(c1ccc2ccccc2c1)N1CCN(C(=S)Nc2ccc(F)cc2)CC1 | 26.1% (active)
O=C(CCCC(=O)N1CCN(c2ccc([N+](=O)[O-])cc2)CC1)c1ccccc1 | 0.355% (inactive)
Cc1ccccc1OCC(=O)N/N=C1\SCC(=O)N1Cc1ccccc1 | inactive
O=C(CSc1nc2ccccc2s1)Nc1ccc(Cl)c(S(=O)(=O)N2CCOCC2)c1 | 0.03% (inactive)
Cc1ccc(-c2cc3nc(-c4ccc(Br)cc4)cc(N)n3n2)cc1 | 8.6% (inactive)
CCCCSc1nnc(CNC(=O)C23CC4CC(CC(C4)C2)C3)n1Cc1ccccc1 | 8.5% (active)
c1ccc(-c2c3ccccc3nc3[nH]c4ccccc4c23)cc1 | 23.8% (active)
CCOc1ccc(NS(=O)(=O)c2cc(NC(=O)CCS(=O)(=O)c3ccc(C)cc3)ccc2OC)cc1 | 0.21% (inactive)
CN(Cc1cccc(Cl)c1Cl)C(=O)c1ccc(NC(=O)CC#N)cc1 | inactive
CCOC(=O)CN1C(=O)S/C(=C/c2ccc3c(c2)n(C)c(=O)n3C)C1=O | 0.01% (inactive)
O=C(COC(=O)CNS(=O)(=O)c1ccc2ccccc2c1)Nc1ccccc1Sc1ccccc1 | inactive
CC(=O)c1c(C)[nH]c(C(=O)Nc2nc(-c3ccc(-c4ccccc4)cc3)cs2)c1C | 4.52% (inactive)
CCOc1ccc(CSC(=N)N)cc1 | 0.245% (inactive)
COC(=O)c1ccc(Oc2c(Cl)cccc2[N+](=O)[O-])cc1 | 0.625% (inactive)
Cc1ccc(C)c2[nH]c(=O)c(C(c3nnnn3C(C)(C)C)N3CC=C(c4ccc(F)cc4)CC3)cc12 (stereo not drawn) | 26.9% (active)
O=C(CCc1nc2ccccc2c(=O)[nH]1)OCC(=O)c1ccc(C2CCCCC2)cc1 | 1.97% (inactive)
Cc1ccc(NC(=O)c2cccs2)cc1S(=O)(=O)Nc1cccc(Cl)c1 | 7.68% (inactive)
O=[N+]([O-])c1ccc(-c2nnc(-c3ccccc3)c(NCCCO)n2)cc1 | inactive
CCn1c(SCC(=O)N/N=C/c2ccc(C)o2)nnc1-c1ccc(C(C)(C)C)cc1 | 0.345% (inactive)
CCOC(=O)c1c(C)[nH]c(C=O)c1Cc1cccc(Cl)c1 | 14.8% (active)
COc1ccc(/C=C2/C(=O)N(Cc3ccccc3)N=C2C)cc1 | inactive
CCOc1ccccc1NC(=O)C(OC(=O)c1ccccc1NS(=O)(=O)c1cccs1)c1ccccc1 (stereo not drawn) | 1.08% (inactive)

Compound | CPE inhibition
Cn1c(C=O)c(C#Cc2ccccc2)c2ccccc21 | inactive
CC(C)c1ccc(NC(=O)COc2ccc(F)cc2C(=O)c2cnn(-c3ccccc3)c2)cc1 | 1.51% (inactive)
CCOC(=O)N1CCC(N2Cc3cccc(C(=O)N4CC(C)CC(C)C4)c3C2=O)CC1 (stereo not drawn) | inactive
O=S(=O)(NCCC(c1ccc(F)cc1)c1ccco1)c1ccccc1 (stereo not drawn) | 14.2% (active)
N#Cc1ccc(COC(=O)CSc2nnc(N)s2)cc1 | 0.615% (inactive)
Cc1cc(C)cc(NC(=O)C(c2ccccc2)N2CCCC2)c1 (stereo not drawn) | 0.92% (inactive)
CCC(C)NC(=S)N1CCN(C(c2ccccc2)c2ccccc2)CC1 (stereo not drawn) | 11% (active)
Cc1ccc(S(=O)(=O)N2CCC(=O)N(CCOCc3ccccc3)CC2)cc1 | 0.27% (inactive)
COc1ccc(/C(O)=C2/C(=O)C(=O)N(CCCN(C)C)C2c2cccc(Cl)c2)cc1OC (stereo not drawn) | 0.13% (inactive)
CC(C)C[C@@H](COc1ccccc1)N1CCN(Cc2ccccc2)CCC1=O | 0.51% (inactive)
COC(=O)c1cc([N+](=O)[O-])ccc1N1CCN(Cc2ccccc2)CC1 | 0.06% (inactive)
O=C1c2cccc(OCc3ccc(F)cc3)c2CCN1Cc1ccc(F)cc1 | 7.61% (inactive)
CCOC(=O)C(C)(C)N(Cc1ccc(C)cc1)S(=O)(=O)c1ccc(Cl)c([N+](=O)[O-])c1 | 7.28% (active)
CCOC(=O)CN1C(=O)N[C@@H](c2ccco2)C(C(C)=O)=C1C | 1.53% (inactive)
O=C(NNS(=O)(=O)c1ccc(Cl)cc1)c1ccc(S(=O)(=O)N2CCCCC2)cc1 | inactive
COc1cc(NC(=O)COC(=O)/C=C/c2ccc(Cl)cc2Cl)cc(OC)c1 | 8.61% (inactive)
Cc1cccc(NC(=O)CN2C(=O)N/C(=C/c3cc(C)n(-c4ccncc4)c3C)C2=O)c1 | inactive
c1ccc(-c2csc3ncnc(NCC4COc5ccccc5O4)c23)cc1 (stereo not drawn) | 6.15% (inactive)
CCOC(=O)C1=C(C)N(CCCCCC(=O)O)C(=O)NC1c1cccc([N+](=O)[O-])c1 (stereo not drawn) | 0.825% (inactive)
COC(=O)c1c(NC(=O)C2C3C=CC(CC3)C2C(=O)O)sc(C)c1C (stereo not drawn) | inactive
CC(C)(C)N1C(=O)[C@H]2[C@@H](c3ccc(Br)cc3)N3C(=O)N(c4cccc(Cl)c4)C(=O)[C@@]3(Cc3ccccc3)[C@H]2C1=O | 31.9% (active)
COc1ccc(C2=NN(C(=O)/C=C/c3ccccc3)C(c3ccccc3)C2)c(OC(C)=O)c1 (stereo not drawn) | 8.13% (inactive)
COC(=O)C1=NN[C@H](C(=O)OC(C)(C)C)[C@H]1c1ccccc1 | inactive
CN(CC(=O)Nc1ccc(S(=O)(=O)N2CCCC2)cc1)Cc1ccc(Cl)cc1Cl | 13.3% (active)

Compound | CPE inhibition
O=C(N/N=C/c1ccc(Sc2nc3ccccc3[nH]2)o1)c1ccncc1 | 1.17% (inactive)
Cc1ccc(S(=O)(=O)NN=C2C3CC4CC(C3)CC2C4)cc1[N+](=O)[O-] | 0.27% (inactive)
O=C(COC(=O)c1ccccc1Nc1ccccc1)Nc1ccccc1 | 1.4% (inactive)
O=C(Cc1ccccc1)Nc1cc(Cl)ccc1Sc1ccccc1 | 0.52% (inactive)
Cc1ccc(C(=O)NN2C(=O)C3C4c5ccccc5C(c5ccccc54)C3C2=O)cc1 (stereo not drawn) | 1.93% (inactive)
CCOc1ccc(/C=C/C(=O)NCc2ccccc2)cc1 | inactive
C=CCn1c(SCc2ccc(C(=O)Nc3nccs3)cc2)nnc1-c1ccc(C)c(Cl)c1 | 0.44% (inactive)
CCOP(=O)(OCC)C(NC(=O)Nc1ccc(Cl)cc1)c1ccccc1 (stereo not drawn) | 0.17% (inactive)
COC(=O)CCC(=O)NC(=S)Nc1ccc(S(=O)(=O)Nc2cc(OC)nc(OC)n2)cc1 | 1.88% (inactive)
O=C(OC(C(=O)Nc1cc(Cl)cc(Cl)c1)c1ccccc1)C1=COCCO1 (stereo not drawn) | 32.8% (active)
CN(C)c1ccc(C(CNS(=O)(=O)c2ccc(F)cc2)c2c[nH]c3ccccc23)cc1 (stereo not drawn) | 36.1% (active)
CC1=NN(c2ccccc2)C(=O)/C1=C/c1ccc[nH]1 | inactive
CC(=O)Nc1ccc(S(=O)(=O)NCC(=O)OCC(=O)NC(=O)C2CCCCC2)cc1 | 0.165% (inactive)
COc1cc2c(cc1OC)C(C)N(C(=O)c1ccc(Br)o1)CC2 (stereo not drawn) | inactive
O=C(NCC1CCCO1)C(c1cccs1)N(Cc1ccccc1Cl)C(=O)c1ccc(-c2ccccc2)[nH]1 (stereo not drawn) | 16.9% (active)
O=C1[C@@H]2[C@@H]3C[C@@H]([C@H]4ON=C(c5ccc(Cl)cc5Cl)[C@@H]34)[C@@H]2C(=O)N1C1CCCCC1 | 14.8% (active)
COc1ccc(N(C(=O)CS(=O)CC(=O)Nc2ccc(F)cc2)C(C(=O)NC2CCCCC2)c2cccs2)cc1 (stereo not drawn) | 0.1% (inactive)
COc1ccc2c(c1)OC[C@H]1[C@H]2N2C(=O)CN(Cc3ccc(F)cc3)C(=O)[C@@]2(C)[C@H]1c1ccccc1 | 12.2% (active)
O=C1[C@@H]2[C@@H]3C[C@@H]([C@H]4ON=C(c5ccc(Cl)cc5)[C@@H]34)[C@@H]2C(=O)N1C1CCCCC1 | 10.9% (inactive)
COc1ccc(-c2cn(-c3ccccc3)c3[n+]2CCS3)cc1 | 7.46% (inactive)
Cc1cc(C)c(S(=O)(=O)Nc2ccccc2-c2ccccc2)c(C)c1 | 20.4% (active)
